Hits are enriched below; roughly 12% of the tested compounds scored in any of these assays.
JMJD2A Tudor inh: JMJD2A Tudor domain (human) inhibition | 4.4% of 390,000 active | AlphaScreen JMJD2A-Tudor / H3K4me3 peptide binding | AID 504339 | Potency, µM (series often up to 114 µM), without a hit: at the top dose activity change, negative = inhibition, hits mostly inhibitors; further: potency means the concentration at half of the fitted maximal effect; on the % scale 0 is the no-effect control and ±100 the full control effect; nearly all actives have a fitted effect of over 50% in size
BAZ2B inh: blocks human BAZ2B. Potency, µM (series often up to 114 µM), without a hit: at the highest dose activity change, negative = inhibition, most hits filed as inhibitors. 4.4% of 360,000 active. AlphaScreen BAZ2B-H3K14Ac peptide displacement; further: potency means the concentration at half of the fitted maximal effect; on the % scale 0 is the no-effect control and ±100 the full control effect; nearly all actives have a fitted effect of over 60% in size
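AlphaScreen displacement of biotin-H3(5-23)K14Ac peptide (50 nM final) from BAZ2B (50 nM final) in PBS pH 7.4, 0.01% Tween-20; complex preformed 30 min RT, then compounds (top 110 uM) 30 min RT, beads 20 min dark.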
PLK1 PBD block: blocks phosphopeptide binding to human PLK1 polo-box domain. Plk1 PBD binding of FITC phosphopeptide, fluorescence polarization. 2.8% of 360,000 active. P53350. AID 720504. Potency, µM, without a hit: max response, negative = inhibition, usual class: inhibitors; further: potency means the concentration at half of the fitted maximal effect; series mostly up to about 57 µM; on the % scale 0 is the no-effect control and ±100 the full control effect; nearly all actives have a fitted effect of over 65% in size
HP1b chromo inh: HP1-beta chromodomain-methylated histone interaction inhibition. 0.56% of 390,000 active. AlphaScreen HP1-beta / biotin-H3K9me3 peptide binding. P83916. Potency, µM (titrated, usually from 114 µM), for the others: at the highest dose activity change, negative = inhibition, hits mostly inhibitors; further: potency means the concentration at half of the fitted maximal effect; nearly all actives have a fitted effect of over 70% in size
Target sequence (P83916 whole entry, looked up): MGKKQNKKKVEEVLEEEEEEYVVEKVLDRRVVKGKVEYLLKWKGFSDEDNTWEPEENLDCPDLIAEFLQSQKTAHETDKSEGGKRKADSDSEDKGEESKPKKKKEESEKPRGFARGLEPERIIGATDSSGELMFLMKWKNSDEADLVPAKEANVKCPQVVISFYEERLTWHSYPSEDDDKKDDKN
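Compound inhibition of the preformed complex between 50 nM HP1-beta and 50 nM biotinylated H3K9me3 peptide was read by AlphaScreen. Buffer was PBS pH 7.4 with 0.01% Tween-20. Incubations ran 30 min at room temperature, with 10 ug/mL donor/acceptor beads.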
G9a block: inhibitors of human histone lysine methyltransferase G9a | G9a H3K9 monomethylation, AlphaScreen, 2 h | Potency, µM (highest dose often 102 µM), without a hit: at the highest dose activity, negative = inhibition, hits mostly inhibitors | 8.8% of 350,000 active | AID 504332 | Q96KQ7; further: potency means the concentration at half of the fitted maximal effect; on the % scale 0 is the no-effect control and ±100 the full control effect; nearly all actives have a fitted effect of over 75% in size
Target sequence (Q96KQ7 913-1193 limits assumed): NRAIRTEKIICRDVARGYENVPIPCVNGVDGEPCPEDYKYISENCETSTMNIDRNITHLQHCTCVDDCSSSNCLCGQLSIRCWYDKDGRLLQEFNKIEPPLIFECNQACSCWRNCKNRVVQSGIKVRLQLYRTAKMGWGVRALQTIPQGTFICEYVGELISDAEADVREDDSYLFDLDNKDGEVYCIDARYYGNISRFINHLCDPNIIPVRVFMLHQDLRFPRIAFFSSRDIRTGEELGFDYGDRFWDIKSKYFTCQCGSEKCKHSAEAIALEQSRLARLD
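Compounds were preincubated with 20 nM G9a for 15 min, after which biotinylated H3K9 peptide (500 nM) and SAM (20 uM) started a 2 h room-temperature reaction. Monomethylated product was quantified by antibody-based AlphaScreen chemiluminescence.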
PI5P4K alpha inh: blocks human PI5P4K alpha kinase activity | P48426 | max response, % | 1.2% of 330,000 active | PI5P4Kalpha enzyme, ADP-Glo luminescence, 60 min; hits give low values | AID 652105; active means max response of -50% or lower; inconclusive means between -30% and -50%; inactive means -30% or higher; further: value at the top dose of about 77 µM; on the % scale 0 is the no-effect control and ±100 the full control effect
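Controls without substrate or without enzyme flank wells where PI5P4Kalpha converts substrate using 5 microM ATP (final). Incubation lasts 60 minutes at room temperature; ADP formed is read by ADP-Glo luminescence.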
An asterisk follows results filed as active; ? = inconclusive; . = no result shown; ! = repeats disagree; [ ] = dose if it differs, or a comment. Unless noted, the call rests on the fitted dose curve; in most records, active means well fitted curve in the direction sought with a large enough effect; inconclusive means small, poorly fitted or top-dose-only effect, or another doubt; inactive means no such curve, though single readings can be large; an effect the other way counts as inactive or inconclusive.

SMILES | JMJD2A Tudor inh | BAZ2B inh | PLK1 PBD block | HP1b chromo inh | G9a block | PI5P4K alpha inh
ON(CCc1ccccn1)CCc1ccccn1 | 14.1µM* | . | -12.8% | -6.1% | . | 1.0
Cc1cc(C)c(S(=O)(=O)c2cccc(C)c2C)c(=O)[nH]1 | -12.9% | 2.1% | 5.5% | 38.6% | 3.5%[2.33 µM] | 16.5
C=Cc1ccc(Cn2c(C(=O)O)c(CNCCc3ccco3)c3ccc(C)cc32)cc1 | ? | 44.7µM* | . | -13.5% | ? | .
CN=c1scc(-c2ccc(Cl)cc2)n1C | -1.9% | 7.1% | -11.8% | 2.6% | 17.7%[59 µM] | 0.1
CC(C)C1CC(CCNCc2ccc3c(c2)OCO3)(c2ccccc2)CCO1 (stereo not drawn) | -21.7% | -5.2% | -8.4% | 23.6% | -5.5% | 1.3
CN(C)S(=O)(=O)c1cccc(C(=O)Nc2cc(S(=O)(=O)N3CCOCC3)ccc2N2CCCC2)c1 | -19.1% | . | 5.32µM* | ? | . | ?
Cc1nn(-c2ccccc2)c2c1C1(C(=O)N3c4c(cccc41)C(C)CC3(C)C)C(C#N)=C(N)O2 (stereo not drawn) | ? | ? | ? | -25.4% | 10µM* | .
CCOc1ccccc1NC(=O)CSc1nc2c(c(=O)[nH]1)CCC2 | -13.9% | -18.7% | . | 22.4% | -4.0%[59 µM] | .
O=C(C[C@@H]1CC[C@@H]2[C@H](COC[C@H](O)CN2C(=O)Nc2ccc(F)cc2)O1)NCCc1ccncc1 | . | . | -23.6% | . | . | 0.1
O=C(N/N=C\CCc1ccccc1)c1ccco1 | ? | -4.8% | 15µM* | ? | 6.8%[59 µM] | -2.1
CC(=O)c1ccc(N2CCN(c3ccc(NC(=O)c4cccs4)cc3C(=O)O)CC2)cc1 | -16.7% | -2.8% | . | -6.5% | 5.4%[59 µM] | .
O=C(NNC(=S)Nc1ccccc1)c1cc(-c2cccnc2)nc2ccccc12 | -23.4% | -19.9% | -13.8% | -6.0% | 15.8µM* | -8.7
CN(C)c1ccc(/C=N/n2c(C3CCCCC3)n[nH]c2=S)cc1 | 39.8µM* | ? | -26.0% | ? | 10µM* | -19.3
CCN(C(=O)C(C)N1C(=O)/C(=C/c2ccco2)SC1=S)C1CCS(=O)(=O)C1 (stereo not drawn) | 56.2µM* | 44.7µM* | 18.9µM* | ? | 20µM* | -68.4*
C[C@H]1CN([C@@H](C)CO)C(=O)CCCn2nncc2CO[C@@H]1CN(C)Cc1ccccc1C(F)(F)F | . | . | -6.7% | . | . | -5.3
CC(=O)Nc1ccccc1C(=O)C(=O)Nc1ccc(Cl)cc1 | -5.1% | -7.3% | 4.8% | 18.6% | -31.0% | -5.3
COc1ccccc1CN(C)C(=O)CSCC(=O)Nc1ccccc1F | -11.0% | . | -17.3% | 41.9% | . | -5.2
O=C(O)C1CCC(C(=O)O)O1 (stereo not drawn) | 44.7µM* | . | -2.7% | -10.6%[57 µM] | . | -0.6
Cc1noc(C)c1-c1nccc(N2CCN(C)CC2)n1 | . | . | . | . | -19.8%[0.501 µM] | .
COc1cc(/C=C2/C(=O)NN(c3cccc(F)c3)C2=O)ccc1OC(=O)c1ccco1 | -24.6% | ? | 2.12µM* | -8.9% | 28.2µM* | -25.6
CCn1c(O)c(/C=C2\C=Nc3ccccc32)sc1=Nc1ccccc1 | -23.9% | -30.8%[57.1 µM] | -11.3% | 1.2% | 33.8% | .
CCOc1ccccc1NC(=O)c1ccc2c(c1)CCCN2S(C)(=O)=O | -16.7% | 0.6% | . | 38.1% | -20.5%[59 µM] | .
CCNC(=O)C1(C)CCCN(C(=O)c2cc(C)nn2C(C)(C)C)C1 (stereo not drawn) | . | . | -8.4% | . | . | 1.4
O=C(Nc1ccc(N2CCOCC2)cc1)C1(S(=O)(=O)c2ccccc2)CC1 | -19.4% | -22.9% | -8.3% | 9.8% | ? | .
O=C(N/N=C/c1ccco1)c1cnccn1 | ? | 9.4% | -12.4% | 11.3% | 4.9%[59 µM] | .
SMILES | JMJD2A Tudor inh | BAZ2B inh | PLK1 PBD block | HP1b chromo inh | G9a block | PI5P4K alpha inh
O=C(CN1CCN(S(=O)(=O)c2ccc3c(c2)OCCO3)CC1)Nc1cccc(F)c1 | -6.1% | -3.8% | 0.8% | 16.7% | 56.2µM* | -3.6
O=c1[nH]c(/C=C/c2ccccc2Cl)c([N+](=O)[O-])c(=O)[nH]1 | -6.2% | -16.6% | -29.0% | -19.9% | 21.6% | -69.2*
CCN1CCN(c2ccc(S(=O)(=O)N3CCCCC3)cc2NC(=O)c2ccc(C)c(C)c2)CC1 | ? | . | -6.7% | 1.9% | . | 8.3
O=C(CN1CCN(S(=O)(=O)c2ccc(Cl)cc2)CC1)Nc1ccc2c(c1)OCCO2 | -17.8%[11.4 µM] | -7.3% | -21.4% | 7.7% | 50.1µM* | 1.2
O=C(O)CCCNc1n[nH]c(=O)[nH]c1=O | -10.5% | ? | -2.9% | 34.8% | 14.1µM* | 2.9
CCOC(=O)c1ccc(Nc2ccc(-c3ccc(OC)c(OC)c3)nn2)cc1 | 63.1µM* | . | -6.0% | 2.2% | ? | .

Screening data: PubChem BioAssay, National Center for Advancing Translational Sciences (NCATS)
